Source: PubChem BioAssay
Only some compounds are listed: those with a hit (about 5.2% of all), similar ones and a draw of the others.
Tau fluor cs: counter-screen for tau fibril formation inhibitors; tau K18 P301L Alexa594 fluorescence, heparin fibrillization; Potency, µM (highest dose often 57.7 µM); hit rate 0.93% among 280,000; AID 1463; also: nearly all actives have a fitted effect of over 55% in size
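Human K18 P301L tau (15 uM unlabeled plus 0.24 uM Alexa 594-labeled, final) in 100 mM sodium acetate pH 7 was mixed with compound and 20 uM heparin and incubated 6 hr at 37 C.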
FBPA coupling cs: inhibits coupling enzyme system, counter-screen for aldolase hits | coupling enzyme system counterscreen, AmpLite Red fluorescence | hit rate 0.67% among 290,000 | activity change, negative = inhibition, % at 58.2 µM, hits read low | AID 2472; in the data active = activity change below about -30%
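First, compound is pin-transferred into glyceraldehyde-3-phosphate coupling-enzyme reagent at 57.5 uM final and held 10 min at RT. Next, substrate, coupling system and AmpLite Red are added. After 20 min RT, fluorescence (525/598 nm) is read.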
Tau ThT inhib: tau fibrillization inhibition (ThT binding). recombinant tau K18 P301L, heparin-induced fibrillization, ThT fluorescence. Potency, µM (doses to about 57.4 µM), usual class: inhibitors. hit rate 2.1% among 270,000; also: nearly all actives have a fitted effect of over 55% in size
Target sequence (P10636 561-689 P618L limits assumed): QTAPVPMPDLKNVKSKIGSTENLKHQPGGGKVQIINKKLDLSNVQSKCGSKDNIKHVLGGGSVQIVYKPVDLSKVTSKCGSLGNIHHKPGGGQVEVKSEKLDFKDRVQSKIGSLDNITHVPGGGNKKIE
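ThT emission at 510 nm, taken 1 hr after adding 30 uM dye, quantifies aggregates formed when 20 uM heparin acts on human tau K18 P301L for 6 hr at 37 C.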
Sfp PPTase inh: Sfp phosphopantetheinyl transferase inhibition; Q9F4F7; Biochemical Sfp PPTase activity, qHTS; Potency, µM, most hits filed as inhibitors; hit rate 3.5% among 310,000; AID 1490;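 also: the enzyme is Sfp with the accession as filed and its product quenches rhodamine fluorescence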
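Fluorescence-quenching assay with 15 nM Sfp, 5 uM rhodamine-CoA and 12.5 uM BHQ-2-labelled ybbR peptide in pH 7.6 Hepes/MgCl2 buffer. Enzyme was pre-incubated with compound for 15 min at room temperature. Rate was taken from the 30-min fluorescence change (525/598 nm).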
Tau FP inhib: tau fibrillization inhibition (FP); P10636; K18 P301L tau heparin fibrillization, Alexa594 FP, 6 h; Potency, µM (titrated, usually from 57.7 µM), actives largely listed as inhibitors; hit rate 0.39% among 280,000; also: nearly all actives have a fitted effect of over 55% in size
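Steps: dispense K18 P301L tau (15 uM plus 0.24 uM Alexa 594 tracer, final) in pH 7 sodium acetate; add compound; add heparin (20 uM final); incubate 6 hr, 37 C; add ThT (30 uM final); after 1 hr ambient, read FP.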
Hits are given with their value; i = inactive; ? = inconclusive; nt = no result shown; [ ] = remark or other dose. Unless noted, calls follow the shape of the dose curve; as a rule, active = well fitted curve in the direction sought with a large enough effect; inconclusive = small, poorly fitted or top-dose-only effect, or another doubt; inactive = no such curve, though single readings can be large; an effect the other way counts as inactive or inconclusive.

SMILES	Tau fluor cs	FBPA coupling cs	Tau ThT inhib	Sfp PPTase inh	Tau FP inhib
COc1cc(=O)n(C)c2cc(N(C)C)ccc12	i	-31.2	i	i	i
O=C(NCCO)c1cc2cc(Cl)cc(Cl)c2oc1=O	i	i	?	35.5µM	i
CC1=C(c2ccc(NN=C(C#N)C#N)cc2)NNC(=O)C1	nt	nt	nt	i	nt
O=[N+]([O-])c1ccc(/C=N/N=C/c2ccc([N+](=O)[O-])o2)o1	?	i	13µM	i	?
COc1ccc(NC(=O)c2c(NCc3ccc(N(C)C)cc3)sc3c2CCC3)cc1	?	nt	16µM	nt	i
COc1ccc(N2C(S)=C(C#N)C(=O)NC2c2ccc(OC)c(OC)c2)cc1 (stereo not drawn)	i	i	28µM	22µM	?
O=C(CN1C(=O)CC(c2ccccc2)Sc2ccccc21)Nc1cccc(Cl)c1 (stereo not drawn)	i	nt	i	nt	?
CC(C)C[C@H](NC(=O)CNC(=O)[C@@H]1CCCN1C(=O)[C@H](CCCNC(=N)N)NC(=O)[C@H](CC(=O)O)NC(=O)[C@@H](NC(=O)[C@H](CC(N)=O)NC(=O)[C@@H](NC(=O)[C@H](CC(=O)O)NC(=O)CNC(=O)[C@@H](NC(=O)[C@@H](NC(=O)[C@H](C)NC(=O)[C@@H](N)CCC(N)=O)[C@@H](C)O)C(C)C)C(C)C)[C@@H](C)O)C(=O)N[C@@H](CC(C)C)C(=O)N[C@@H](CC(=O)O)C(=O)N[C@@H](CC(C)C)C(=O)N[C@@H](CCCCN)C(=O)O	nt	i	nt	i	nt
CCNC(=O)Oc1ccc[nH]c1=O	i	-63.4	?	25.1µM	?
CCOC(=O)c1cc2c(C)n(-c3ccc(OCC)cc3)c(C)c2ccc1=O	i	i	?	79.4µM	i
Cc1cccc(C(=O)n2c(=S)nc3cc(C)ccn32)c1	i	i	?	8.9µM	?
CCC1CN(C(=O)N2CCC(C(=O)NCc3ccccc3F)CC2)c2ccccc2O1 (stereo not drawn)	i	nt	i	nt	i
CC(CNC(=O)C1CCN(S(=O)(=O)c2ccc3c(ccn3C)c2)CC1)c1ccccc1 (stereo not drawn)	i	nt	i	nt	i
Nc1nc(Nc2ccccc2)nc(NC2CCCCC2)c1[N+](=O)[O-]	nt	i	nt	i	nt
Cc1ccc(CNC(=O)c2cnc(N(C)C)nc2)cc1	i	nt	i	nt	i
CCOC(=O)c1sc(NC(=O)CSc2nc3ccccc3s2)c(C(=O)OCC)c1C	i	i	i	i	i
CC1(C)C(N(O)C(=O)Nc2ccc(Cl)cc2)N(c2ccc(Cl)cc2)C(=O)N1CC(=O)NN (stereo not drawn)	i	i	i	100µM	i
O=C1/C(=N\S(=O)(=O)c2cccs2)C([n+]2ccc(CCCc3ccccc3)cc2)=C([O-])c2ccccc21	?	-35	2.8µM	i	i
COc1ccc2nc(SC)c(C#N)cc2c1	i	i	i	i	i
Cc1ccc(NC(=S)Nn2cnnc2)c(C)c1	nt	i	nt	39.8µM	nt
CCn1c(O)c(C=Nc2ccccc2)sc1=O	i	i	i	i	i
CCc1ccccc1NC(=O)Cn1nc(CC)n2c(cc3sccc32)c1=O	i	nt	i	nt	i
C[C@H]1Cc2c(COc3ccccc3)nc3c(c2CO1)CN(C(=O)c1ccco1)CC3	i[11.6 µM]	i	i[11.5 µM]	i	i[11.6 µM]
COc1ccc(CNc2cc(-c3ccoc3)ncn2)c(OC)c1	nt	i	nt	45µM	nt
Cc1ccccc1C(=O)Nc1nnc(SCc2cc(=O)n3ccccc3n2)s1	i	nt	i	nt	i
SMILES	Tau fluor cs	FBPA coupling cs	Tau ThT inhib	Sfp PPTase inh	Tau FP inhib
CN1C(=S)N(c2cccnc2)C(=O)/C1=C\c1ccc(C(C)(C)C)cc1	i	i	?	?	i
CN(C(=O)CSc1nnc(COc2ccccc2)o1)c1ccccc1	?	nt	i	nt	i
NC(=O)CNc1n[nH]c(=S)[nH]c1=O	i	i	i	79µM	i
COc1ccc(OCC(=O)NC(=S)N2CCCc3ccccc32)cc1	i	i	?	56.2µM	i
COc1ccc(N2C(=O)[C@@H]3[C@H](C2=O)[C@H]2c4ccccc4C=CN2[C@@H]3C(C)=O)cc1	i	-42	16µM	i	?
N#CCSc1n[nH]c2nc3c(c(=O)n12)C1(CCCCC1)Cc1ccccc1-3	?	i	nt	50µM	i
COc1ccccc1/C=C/c1onc(C)c1S(=O)(=O)N1CCC(C(=O)N2CCC(C)CC2)CC1	i	nt	i	nt	i
CC[n+]1c(/C=C(\C)Nc2ccccc2)sc2ccccc21	i	i	?	56µM	i
COc1cc(/C=N/Nc2ccc(Cl)nn2)cc(OC)c1O	nt	i	nt	50.1µM	nt
CCOC(=O)c1ccccc1NC(=O)N1CC(C)Oc2ccc(C)cc21 (stereo not drawn)	2.8µM[quencher]	nt	i	nt	?
C/C(CC(=O)Nc1ccc(Cl)cc1C(F)(F)F)=N\NC(N)=S	i	i	i	45µM	i
COC(=O)Nc1ccc(Cl)c(Cl)c1	nt	i	nt	i	nt
CN1CCc2nc3sc(C(=O)Nc4cccc(C#N)c4)c(N)c3cc2C1	?	nt	13µM	nt	i
CC1CCN(S(=O)(=O)c2ccc(NC(=O)Cn3nnc(-c4ccccc4F)n3)cc2)CC1	?	i	i	i	7.9µM
CCOC(=O)Cn1nnnc1CN(Cc1cccs1)Cc1cc2cc(C)cc(C)c2[nH]c1=O	i	i	i	15.8µM	i
COC(=O)CN1C(=O)C2(C(C#N)=C(N)Oc3c2c(C)nn3-c2ccccc2)c2ccccc21 (stereo not drawn)	i	-50.0	28.2µM	i	?
CN(C)S(=O)(=O)c1ccc(NC(=S)NC(=O)c2ccc(Br)o2)cc1	i	i	i	56µM	i
CCCCOc1ccc(S(=O)(=O)NCc2csc(-c3ccc(OC)cc3)n2)cc1	i	nt	i	nt	i
Cc1ccsc1C1C(C#N)=C(N)N(N(C)C)C2=C1C(=O)CCC2 (stereo not drawn)	i	-43.8	i	?	i
CCOC(=O)NC1(Nc2ccc(C)cc2)Oc2ccccc2O1	i	i	i	35µM	i
CCCCOC(=O)C(C)Nc1n[nH]c(=S)[nH]c1=O (stereo not drawn)	i	i	i	50µM	i
CO[C@H]1C=CO[C@@]2(C)Oc3c(C)c(O)c4c(O)c(c(C=NN5CCN(C6CCCC6)CC5)c(O)c4c3C2=O)NC(=O)C(C)=CC=C[C@H](C)[C@H](O)[C@@H](C)[C@@H](O)[C@@H](C)[C@H](OC(C)=O)[C@@H]1C	i	i	18µM	i	i
COc1ccccc1Cc1nc2ccccc2nc1SCC(=O)NCc1ccccc1Cl	i	nt	i	nt	i
CC1CC=CC2C1C(=O)N(Cc1ccccc1)C2c1ccc(-c2cc3ccccc3s2)cc1F (stereo not drawn)	nt	i	nt	i	nt
CCOc1ccc(N(CC)S(=O)(=O)N2CCCC(C(=O)NCc3ccccc3OCC)C2)cc1 (stereo not drawn)	i	nt	i	nt	i
SMILES	Tau fluor cs	FBPA coupling cs	Tau ThT inhib	Sfp PPTase inh	Tau FP inhib
CC1(C)CC(=O)C(C(C2=C(O)CC(C)(C)CC2=O)c2ccc([N+](=O)[O-])cc2)C(=O)C1 (stereo not drawn)	i	i	?	18µM	?
CSc1nncc(/C(C)=N/O)n1	i	i	i	i	i
CCOC(=O)c1c(NC(=O)c2ccccc2C)sc2c1CCCC2	i	nt	31.6µM	nt	?
CN=C1N[C@H](c2ccccc2)N(c2ccccc2)S1	i	i	20µM	112µM	31.6µM
CCNc1ncc2nc(-c3ccc(Cl)cc3)c(=O)n(Cc3ccc(F)cc3)c2n1	nt	i	nt	i	nt
CCOC(=O)CCN1C(=O)[C@H]2[C@H]3[C@H](O)[C@H](O)C/C(=N/NC(=O)OCC)[C@@H]3CC[C@@H]2C1=O	i[11.6 µM]	i	i[11.5 µM]	i	i[11.6 µM]
COc1ccc(Nc2nc(-c3cc4cccc(OC)c4oc3=O)cs2)cc1	?	i	?	?	i
Cc1nnc(Nc2ccc(Cl)cc2)s1	i	i	nt	i	i
O=C(NCCc1ccccc1)c1coc(=O)c(Br)c1	nt	i	nt	i	nt
CC(C)(C)c1ccc(N2C[C@@H](COc3ccc(C(=O)O)cc3)CC2=O)cc1	nt	i	nt	i	nt
CC(C)(C)NC(=O)NC(=O)COC(=O)c1cccc(NS(=O)(=O)c2ccc(F)c(F)c2)c1	i	i	i	i	i
CCOC(=O)c1ccc(NC(=O)c2c(NCc3cccc(OC)c3OC)sc3c2CCC3)cc1	?	nt	?	nt	i
